Inconclusive results are not listed. A call without a number means that no potency is given here. Activity calls are given as the source filed them. Calls follow the shape of the dose curve; as a rule, active = well fitted curve in the direction sought with a large enough effect; inconclusive = small, poorly fitted or top-dose-only effect, or another doubt; inactive = no such curve, though single readings can be large or run the other way.
Assay: qHTS for Inhibitors of Bloom's syndrome helicase (BLM): Thiazole Orange DNA Binding Counterscreen for SAR.
Conditions: fluorescence; Potency: Thiazole orange DNA displacement; series mostly up to 57.1 µM
Outline: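 Counterscreen for nonspecific DNA binding: thiazole orange (100 nM) pre-bound to 50 nM unlabeled DNA, test compound added, 15 min room-temperature incubation, then ex 480/em 530 nm fluorescence measured; lack of displacement preferred.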

Q: With O=C(Nc1cc(C(F)(F)F)cc(C(F)(F)F)c1)Nc1nnc(-c2ccncc2)s1 as the molecule, how does the Potency read?
A: inactive

Q: For O=C(Nc1ccc(Cl)c(Cl)c1)Nc1ccc(-c2ccncc2)s1, which Potency is on record?
A: inactive

Q: With Cc1cc(NC(=O)Nc2nnc(-c3cccnc3)s2)ccc1Br as the molecule, how does the Potency read?
A: inactive

Q: For N#Cc1cc(NC(=O)Nc2cccc(-c3ccncc3)n2)ccc1Cl, which Potency is on record?
A: inactive

Q: With Cc1cc(NC(=O)Nc2nnc(-c3ccncc3)s2)ccc1F as the molecule, how does the Potency read?
A: inactive

Q: For Cc1cc(NC(=O)Nc2nnc(C3CCCCC3)s2)ccc1Br, which Potency is on record?
A: inactive

Q: Which Potency does the source give for Cc1cc(C)c(-c2nnc(NC(=O)Nc3ccc4ccccc4c3)s2)c(C)c1 here?
A: inactive

Q: For O=C(Nc1ccc(Cl)c(Cl)c1)Nc1nc(-c2ccncc2)cs1, which Potency is on record?
A: inactive

Q: For Cc1cc(NC(=O)Nc2cccc(-c3ccncc3)n2)ccc1Br, which Potency is on record?
A: inactive

Q: For O=C(Nc1ccc(Cl)c(C(F)(F)F)c1)Nc1nnc(-c2cccnc2)s1, which Potency is on record?
A: inactive

Q: For COc1ccc(NC(=O)Nc2ccc(-c3nc4ccccc4[nH]3)cc2)cc1OC, which Potency is on record?
A: inactive

Q: With O=C(Nc1ccc2ccccc2c1)Nc1nnc(-c2ccc(F)cc2)s1 as the molecule, how does the Potency read?
A: inactive

Q: For Cc1cnccc1-c1nnc(NC(=O)Nc2ccc(F)c(C(F)(F)F)c2)s1, which Potency is on record?
A: inactive

Q: Which Potency does the source give for O=C(Nc1ccc2ccccc2c1)Nc1nnc(-c2ccccn2)s1 here?
A: inactive

Q: Which Potency does the source give for O=C(Nc1ccc(F)c(C(F)(F)F)c1)Nc1cccc(-c2ccncc2)n1 here?
A: inactive

Q: For O=C(Cc1nnc(-c2ccncc2)s1)Nc1ccc(F)c(C(F)(F)F)c1, which Potency is on record?
A: inactive

Q: With CN1CCN(c2nnc(NC(=O)Nc3ccc(Cl)c(Cl)c3)s2)CC1 as the molecule, how does the Potency read?
A: inactive

Q: With O=C(Nc1ccc(-c2cn[nH]c2)c(C(F)(F)F)c1)Nc1nnc(-c2ccncc2)s1 as the molecule, how does the Potency read?
A: inactive

Q: Which Potency does the source give for O=C(Nc1ccc(Cl)nc1)Nc1nnc(-c2ccncc2)s1 here?
A: inactive

Q: Which Potency does the source give for O=C(Nc1ccc(Cl)c([N+](=O)[O-])c1)Nc1nnc(-c2ccncc2)s1 here?
A: 513 nM (active)

Q: Which Potency does the source give for O=C(Nc1ccc2ccccc2c1)Nc1nnc(-c2ccccc2Cl)s1 here?
A: inactive

Q: With O=C(Nc1ccc(Cl)cc1)Nc1nnc(-c2ccncc2)s1 as the molecule, how does the Potency read?
A: inactive

Q: Which Potency does the source give for CCOc1ccc(NC(=O)Nc2ccc(-c3nc4ccccc4[nH]3)cc2)cc1 here?
A: inactive

Q: For N#CN/C(=N\c1nnc(-c2ccncc2)s1)Nc1ccc(F)c(C(F)(F)F)c1, which Potency is on record?
A: inactive

Q: Which Potency does the source give for O=C(Nc1ccc2ccccc2c1)Nc1nnc(-c2ccncc2)s1 here?
A: inactive

Q: For O=C(Nc1ccc(Cl)c(Cl)c1)Nc1nnc(-c2cccnc2)s1, which Potency is on record?
A: inactive

Q: For O=C(Nc1ccc(Cl)c(Cl)c1)Nc1nnc(Br)s1, which Potency is on record?
A: inactive

Q: For O=C(Nc1ccc(N2CCOCC2)c(F)c1)Nc1nnc(-c2ccncc2)s1, which Potency is on record?
A: inactive

Q: For O=C(Nc1ccc(-c2nc3ccccc3[nH]2)cc1)Nc1ccc2c(c1)OCCO2, which Potency is on record?
A: inactive

Q: With O=C(Cc1ccc2ccccc2c1)Nc1nnc(-c2ccncc2)s1 as the molecule, how does the Potency read?
A: inactive

Q: For O=C(Nc1nnc(-c2ccncc2)s1)Oc1ccc2ccccc2c1, which Potency is on record?
A: inactive

Q: Which Potency does the source give for O=C(NCc1ccc(Cl)c(Cl)c1)Nc1nnc(-c2ccncc2)s1 here?
A: inactive

Q: With O=C(Nc1ccccc1)Nc1nnc(-c2ccncc2)s1 as the molecule, how does the Potency read?
A: inactive

Q: For CC(=O)c1ccc(NC(=O)Nc2nnc(-c3ccncc3)s2)cc1, which Potency is on record?
A: inactive

Q: For O=C(Nc1ccc2ccccc2c1)Nc1nnc(-c2ccccc2F)s1, which Potency is on record?
A: inactive

Q: Which Potency does the source give for O=C(Nc1ccc(F)c(C(F)(F)F)c1)Nc1nnc(-c2cccnc2)s1 here?
A: inactive

Q: For N#Cc1ccc(NC(=O)Nc2nnc(-c3ccncc3)s2)c(Cl)c1, which Potency is on record?
A: inactive

Q: With O=C(Nc1ccc(Cl)c(Cl)c1)Nc1ccnc(-c2ccncc2)n1 as the molecule, how does the Potency read?
A: inactive

From PubChem BioAssay AID720550 (National Center for Advancing Translational Sciences (NCATS), 2013)
